# DUSP3 inh: inhibitors of human VHR1 phosphatase (DUSP3) | 50,000 tested, 0.7% active | P51452 | recombinant VHR phosphatase, colorimetric substrate read-out | inhibition, % at 20 µM; in the data active = inhibition above about 60%
# Target sequence (P51452 whole entry, looked up): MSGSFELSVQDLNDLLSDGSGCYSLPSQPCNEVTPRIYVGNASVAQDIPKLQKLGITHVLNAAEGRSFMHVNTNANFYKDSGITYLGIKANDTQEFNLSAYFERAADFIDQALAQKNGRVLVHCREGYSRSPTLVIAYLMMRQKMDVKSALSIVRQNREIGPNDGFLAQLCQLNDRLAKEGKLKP
# * marks the source's active call; other numbers are inactive results. The full list was thinned out, with hits kept by preference.
SMILES,DUSP3 inh
COc1cc(Br)c(/C=C2\C(=O)NC(=S)N(c3ccccc3)C2=O)cc1OC,0
COc1ccc(/C=C2\SC(=S)N(CCS(=O)(=O)O)C2=O)cc1,67*
Cc1ccc(C(=O)O)cc1-n1c(C)ccc1C,23
CCOC(=O)C1=NNC2C(=O)N(c3cccc(Br)c3)C(=O)C12 (stereo unspecified),-20
Cn1/c(=N/N=C/c2cccc(Cl)c2Cl)sc2ccccc21,1
CCCCCn1c(=O)c(C(=O)Nc2ccccc2F)c(O)c2ccccc21,-6
O=C(Nc1cccc2ccccc12)C1C2C3CCC(C3)C12 (stereo unspecified),79*
O=c1[nH]c(=S)[nH]c2sc3c(c12)CCN(Cc1ccccc1)C3,51
O=C(Oc1ccc(/C=N/O)cc1)c1ccc(Br)cc1,104*
COc1cccc(C2CC(=O)Nc3c2cc(Br)c2ccccc32)c1OC (stereo unspecified),6
Nc1c(C(=O)NCc2cccnc2)sc(=S)n1-c1ccccc1,91*
COc1ccc(C(=O)c2ccc(OC)c(N)c2)cc1N,5
CCc1ccc(N2CC(C(=O)Nc3cc(C)cc(C)c3)CC2=O)cc1 (stereo unspecified),-38
O=C(N/N=C/c1ccc(/C=N/NC(=O)c2ccc(Br)cc2)cc1)c1ccc(Br)cc1,-2
N/C(Cc1cccc2ccccc12)=N\OC(=O)c1ccc(F)cc1,-16
COc1ccccc1NC(=O)C1CC(C)=C(C)CC1C(=O)O (stereo unspecified),4
CCOC(=O)C1=C(C)NC(C)=C(C(=O)OC)C1c1ccc(Cl)cc1 (stereo unspecified),-15
Cc1cccc(C(=O)Nc2c(C(=O)N3CCN(C)CC3)cnn2-c2ccccc2)c1,-6
Cc1ccc(N2NC(=O)/C(=C\c3cccc([N+](=O)[O-])c3)C2=O)cc1,22
O=C1/C(=C\c2ccc(-c3ccc([N+](=O)[O-])cc3)o2)SC(=S)N1c1ccc(O)cc1,59
CCOC(=O)C1=NNC2(c3ccc(Cl)cc3)C(=O)N(c3cccc(OC)c3)C(=O)C12 (stereo unspecified),100*
CCOc1c(/C=C(\C#N)C(N)=O)c2ccccc2n1-c1c(Cl)cccc1Cl,-5
NC(N)=NS(=O)(=O)c1ccc(N/C=C2/CCCCC2=O)cc1,-4
CCOC(=O)c1[nH]nc2c1C(=O)N(c1ccc(OC)c(Br)c1)C2=O,4
CCOC(=O)C1=NNC2C(=O)N(c3ccc(Cl)cc3Cl)C(=O)C12 (stereo unspecified),116*
SMILES,DUSP3 inh
O=C(NCc1cccnc1)c1cc(-c2ccccc2)nc2ccccc12,4
C=CCOc1ccc(/C=C2\C(=O)NC(=O)N(c3cc(C)cc(C)c3)C2=O)cc1,12
COC(C(=O)NNC(=O)c1ccccc1Cl)c1ccccc1 (stereo unspecified),-9
Cc1ccc(N2C(=O)/C(=C\c3ccc(-c4ccc(Cl)c(C(=O)O)c4)o3)C(=O)NC2=S)cc1,1
COc1ccccc1N1C(=O)NC(=O)/C(=C\c2cc3ccccc3n2C)C1=O,36
Cc1n[nH]c(C)c1CCC(=O)N/N=C/c1ccc(Cl)cc1Cl,7
CCCSc1nc(N)c(C#N)c(-c2ccccc2)c1C#N,-9
O=C(c1ccccc1)N1CCN(c2cc(N3CCCC3)c(F)cc2[N+](=O)[O-])CC1,-5
O=C(NC(Cc1ccccc1)C(=O)Nc1ccccc1)OCc1ccccc1 (stereo unspecified),4
O=C1NC(=S)N(c2ccc(F)cc2)C(=O)/C1=C/c1ccc(-c2cccc(C(=O)O)c2)o1,86*
C=CCn1c(O)c(C2=c3cc(Cl)ccc3=NC2=O)sc1=S,13
COc1ccc2c(c1)N(S(=O)(=O)c1ccc(NC(C)=O)cc1)C(C)(C)C=C2C,-11
O=C1C2C3C=CC(C3)C2C(=O)N1/N=C/c1cc(Br)c(O)cc1O (stereo unspecified),-6
O=C(Nc1ncc(Cc2ccc(Cl)c(Cl)c2)s1)c1ccccc1Cl,-5
C=CCN1C(=O)NC(=O)/C(=C\c2ccc(OCc3ccc(Cl)cc3)c(OC)c2)C1=O,-32
CN(C)c1ccc(NC(=O)COc2ccc3ccccc3c2)cc1,-5
CC1=NN(C(=O)CCc2ccccc2)C(O)(c2cccnc2)C1 (stereo unspecified),-2
CC(=O)Oc1cccc2c1C(=O)c1ccccc1C2=O,103
COc1ccc(C2CC(=O)C3=C(C2)Nc2ccccc2NC3c2cccc(Br)c2)cc1 (stereo unspecified),1
Cc1cc(C)c(N2C(=O)NC(=O)C(=Cc3ccoc3)C2=O)c(C)c1,-24
COc1cccc(/C=C2/C(=O)NC(=O)N(c3ccc(Br)cc3)C2=O)c1O,-16
O=C1N=c2ccccc2=C1c1s/c(=N\Nc2ccccc2)n(-c2ccccc2)c1O,-35
O=[N+]([O-])c1ccc(C2Nc3ccc([N+](=O)[O-])cc3C3C=CCC32)cc1 (stereo unspecified),-18
Cc1c(C(=O)O)cccc1-n1c(C)ccc1C,30
S=C(NCCN1CCOCC1)Nc1cccc(Cl)c1,12
SMILES,DUSP3 inh
CC(=O)CC(c1ccccc1)S(=O)(=O)c1cccc(C)c1 (stereo unspecified),-76
COC(=O)C1C2C(=O)N(c3ccc([N+](=O)[O-])cc3)C(=O)C12c1ccc(C)cc1 (stereo unspecified),116*
Cc1ccc(C2Nc3ccc(C(=O)c4ccccc4)cc3NC3=C2C(=O)CC(C)(C)C3)o1 (stereo unspecified),-5
CCOc1cc(/C=N/O)ccc1OCc1ccc(Cl)cc1,116*
CN1/C(=C\C(=O)Nc2ccc(Br)cc2)c2ccccc2CC1(C)C,3
CN1C(=O)NC(=O)/C(=C/c2ccc(-c3ccc(C(=O)O)cc3)o2)C1=O,16
CCNC(=O)CC1S/C(=N\N=C(C)C)NC1=O (stereo unspecified),10
Cc1ccc(C)n1-c1ccc(OCC(=O)O)cc1,29
CCOC(=O)/C=C(\C)Nc1cc(-c2ccc(Cl)cc2)[nH]n1,6
CCCCC(=O)Nc1ccc(C(=O)OCCC)cc1,107*
CC1CCc2c(sc(NC(=O)c3ccccc3)c2C(N)=O)C1 (stereo unspecified),2
O=C1CCCC2=C1C(c1ccc(F)cc1)Nc1ccc(C(=O)c3ccccc3)cc1N2 (stereo unspecified),35
COCCNC(=O)C(=O)Nc1cc(Cl)ccc1C,-8
O=C(O)c1c(Br)c(Br)c(Br)c(Br)c1C(=O)N1CCOCC1,-7
CCCCCCOc1ccc(N2C(=O)CC(N3CCN(c4ccccn4)CC3)C2=O)cc1 (stereo unspecified),-26
Cc1ccc(C)c(NC(=O)COc2ccc3ccccc3c2)c1,10
COc1ccc(C2=CC(c3cccs3)C=C(c3ccc(OC)cc3)O2)cc1,60*
CC(=O)Nc1nonc1-c1nc2ccccc2n1Cc1ccc(C(C)(C)C)cc1,-11
O=C(O/C(=C/c1nccn1Cc1ccccc1Cl)c1ccc(F)cc1)c1ccc(F)cc1,110*
Cc1ccc(-c2cc(C(=O)N/N=C/c3c(Cl)cccc3Cl)[nH]n2)cc1,-1
O=C1NC(=O)N(c2ccc(Cl)cc2)C(=O)/C1=C\c1ccc(-c2ccc([N+](=O)[O-])cc2)o1,-16

# Assay outcomes: PubChem, Sanford-Burnham Center for Chemical Genomics
